Laboratory results: the supplement of paper PMC6411743
± gives the standard deviation of the averaged measurements. The full data set covers some 6,500 targets. This sample favours those with the largest changes.

Tests used:
Experiment in all cases: NP40-soluble protein abundance relative to vehicle (solubility fold change) (ratio); higher = more soluble protein in presence of ATP
[1] = biological target: T1, GBP1 (UniProt P32455)
T1 sequence (whole entry): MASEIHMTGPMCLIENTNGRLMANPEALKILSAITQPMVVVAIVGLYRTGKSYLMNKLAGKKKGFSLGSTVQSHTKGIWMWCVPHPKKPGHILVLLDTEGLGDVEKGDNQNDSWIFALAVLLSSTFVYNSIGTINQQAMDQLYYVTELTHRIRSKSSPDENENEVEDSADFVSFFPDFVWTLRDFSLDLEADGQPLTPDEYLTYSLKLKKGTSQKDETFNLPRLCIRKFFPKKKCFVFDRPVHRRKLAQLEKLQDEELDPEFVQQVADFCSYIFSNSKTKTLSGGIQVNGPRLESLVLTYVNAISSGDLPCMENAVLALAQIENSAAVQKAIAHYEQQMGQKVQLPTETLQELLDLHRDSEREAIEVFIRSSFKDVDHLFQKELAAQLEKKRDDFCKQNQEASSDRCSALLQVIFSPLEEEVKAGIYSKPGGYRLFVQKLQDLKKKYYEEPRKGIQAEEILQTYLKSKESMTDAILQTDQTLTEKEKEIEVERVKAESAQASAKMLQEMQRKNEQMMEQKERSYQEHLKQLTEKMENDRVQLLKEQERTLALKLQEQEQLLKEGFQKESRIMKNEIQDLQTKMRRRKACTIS
Method in brief: (§1)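 Eight concentrations, 0.1 to 10 mM, were tested on Jurkat crude lysate for 10 min at room temperature and then 3 min at 37 °C, in three independent experiments. The lysate was solubilised with 0.8% NP40 and benzonase, ultracentrifuged, and the supernatant TMT-labelled for LC-MS/MS. Each value is the fold change against the detergent-processed vehicle in its own replicate, from vsn-normalised intensities.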

[2] = biological target: T2, NKTR (UniProt P30414)
T2 sequence (whole entry): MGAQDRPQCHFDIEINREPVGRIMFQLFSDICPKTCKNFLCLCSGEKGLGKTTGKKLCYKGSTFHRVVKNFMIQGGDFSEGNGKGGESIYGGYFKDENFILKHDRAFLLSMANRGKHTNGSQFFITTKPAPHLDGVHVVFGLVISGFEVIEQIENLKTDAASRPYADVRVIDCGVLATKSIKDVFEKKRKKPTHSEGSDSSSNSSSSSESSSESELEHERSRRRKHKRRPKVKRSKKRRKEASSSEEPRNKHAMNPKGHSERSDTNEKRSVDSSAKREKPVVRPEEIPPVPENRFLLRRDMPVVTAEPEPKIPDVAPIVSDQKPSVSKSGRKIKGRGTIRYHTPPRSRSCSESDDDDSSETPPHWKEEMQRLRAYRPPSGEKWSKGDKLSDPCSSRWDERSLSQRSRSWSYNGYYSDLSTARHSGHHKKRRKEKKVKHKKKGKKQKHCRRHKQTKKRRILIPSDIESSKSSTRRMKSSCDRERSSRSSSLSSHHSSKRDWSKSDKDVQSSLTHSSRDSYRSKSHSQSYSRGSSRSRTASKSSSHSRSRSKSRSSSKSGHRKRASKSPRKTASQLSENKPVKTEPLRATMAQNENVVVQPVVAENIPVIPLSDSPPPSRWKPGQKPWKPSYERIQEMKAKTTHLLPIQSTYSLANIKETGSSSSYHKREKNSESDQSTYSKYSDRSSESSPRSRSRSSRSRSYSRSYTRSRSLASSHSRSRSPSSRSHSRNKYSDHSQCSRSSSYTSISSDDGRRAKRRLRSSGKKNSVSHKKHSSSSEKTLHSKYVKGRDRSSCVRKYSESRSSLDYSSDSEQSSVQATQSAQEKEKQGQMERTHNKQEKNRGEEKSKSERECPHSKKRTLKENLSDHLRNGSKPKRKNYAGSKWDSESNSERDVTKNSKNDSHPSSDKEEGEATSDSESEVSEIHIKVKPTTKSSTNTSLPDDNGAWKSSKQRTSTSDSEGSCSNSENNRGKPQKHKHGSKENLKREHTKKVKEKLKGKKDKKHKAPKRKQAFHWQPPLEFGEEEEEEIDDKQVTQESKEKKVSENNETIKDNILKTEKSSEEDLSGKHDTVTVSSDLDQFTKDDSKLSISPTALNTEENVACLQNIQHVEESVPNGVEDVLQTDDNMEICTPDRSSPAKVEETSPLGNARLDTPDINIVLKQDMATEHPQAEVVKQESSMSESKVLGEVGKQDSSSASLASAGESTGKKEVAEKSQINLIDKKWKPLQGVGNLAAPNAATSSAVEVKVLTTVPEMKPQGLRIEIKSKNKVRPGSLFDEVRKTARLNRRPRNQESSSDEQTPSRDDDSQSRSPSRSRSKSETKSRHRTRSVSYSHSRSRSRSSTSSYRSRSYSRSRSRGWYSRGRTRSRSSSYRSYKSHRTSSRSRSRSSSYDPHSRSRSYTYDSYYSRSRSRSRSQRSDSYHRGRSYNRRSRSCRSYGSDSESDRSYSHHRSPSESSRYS
Method in brief: as §1

[3] = biological target: T3, SEC24C (UniProt P53992)
T3 sequence (whole entry): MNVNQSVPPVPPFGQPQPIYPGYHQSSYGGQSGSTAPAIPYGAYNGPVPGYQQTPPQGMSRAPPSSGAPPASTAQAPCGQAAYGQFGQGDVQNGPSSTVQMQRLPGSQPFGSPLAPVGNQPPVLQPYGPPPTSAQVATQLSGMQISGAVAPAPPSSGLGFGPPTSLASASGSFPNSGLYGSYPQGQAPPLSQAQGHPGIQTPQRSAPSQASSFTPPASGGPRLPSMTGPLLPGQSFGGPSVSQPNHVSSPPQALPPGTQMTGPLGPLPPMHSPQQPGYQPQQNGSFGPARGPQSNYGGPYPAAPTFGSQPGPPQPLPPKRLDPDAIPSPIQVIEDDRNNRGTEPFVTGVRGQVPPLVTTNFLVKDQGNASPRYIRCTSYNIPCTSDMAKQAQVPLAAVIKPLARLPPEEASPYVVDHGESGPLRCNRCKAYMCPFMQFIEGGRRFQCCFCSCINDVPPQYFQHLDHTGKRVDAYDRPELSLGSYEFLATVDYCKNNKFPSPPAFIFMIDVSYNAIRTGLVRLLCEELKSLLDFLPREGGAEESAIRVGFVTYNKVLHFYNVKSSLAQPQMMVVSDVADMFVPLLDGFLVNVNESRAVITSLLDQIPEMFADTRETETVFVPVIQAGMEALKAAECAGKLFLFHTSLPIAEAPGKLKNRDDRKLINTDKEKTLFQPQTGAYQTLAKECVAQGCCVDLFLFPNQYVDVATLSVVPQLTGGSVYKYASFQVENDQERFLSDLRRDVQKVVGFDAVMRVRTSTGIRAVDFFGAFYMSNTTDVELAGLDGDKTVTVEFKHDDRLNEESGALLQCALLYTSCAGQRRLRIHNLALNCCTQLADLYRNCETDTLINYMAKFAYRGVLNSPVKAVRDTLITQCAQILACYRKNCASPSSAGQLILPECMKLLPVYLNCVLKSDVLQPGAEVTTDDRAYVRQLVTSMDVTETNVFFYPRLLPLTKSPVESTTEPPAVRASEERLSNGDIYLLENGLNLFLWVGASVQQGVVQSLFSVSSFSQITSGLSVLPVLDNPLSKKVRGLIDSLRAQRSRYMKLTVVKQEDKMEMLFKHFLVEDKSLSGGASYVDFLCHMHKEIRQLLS
Method in brief: as §1

[4] = biological target: T4, SPAG7 (UniProt O75391)
T4 sequence (whole entry): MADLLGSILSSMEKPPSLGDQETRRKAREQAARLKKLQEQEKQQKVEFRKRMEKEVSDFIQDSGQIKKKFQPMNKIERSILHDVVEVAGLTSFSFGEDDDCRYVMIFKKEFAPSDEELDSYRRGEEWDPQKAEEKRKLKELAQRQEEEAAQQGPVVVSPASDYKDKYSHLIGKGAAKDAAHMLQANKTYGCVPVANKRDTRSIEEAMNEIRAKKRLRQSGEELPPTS
Method in brief: as §1

[5] = biological target: T5, UniProt O95294|O95294-2|O95294-3|O95294-4
T5 sequence (whole entry): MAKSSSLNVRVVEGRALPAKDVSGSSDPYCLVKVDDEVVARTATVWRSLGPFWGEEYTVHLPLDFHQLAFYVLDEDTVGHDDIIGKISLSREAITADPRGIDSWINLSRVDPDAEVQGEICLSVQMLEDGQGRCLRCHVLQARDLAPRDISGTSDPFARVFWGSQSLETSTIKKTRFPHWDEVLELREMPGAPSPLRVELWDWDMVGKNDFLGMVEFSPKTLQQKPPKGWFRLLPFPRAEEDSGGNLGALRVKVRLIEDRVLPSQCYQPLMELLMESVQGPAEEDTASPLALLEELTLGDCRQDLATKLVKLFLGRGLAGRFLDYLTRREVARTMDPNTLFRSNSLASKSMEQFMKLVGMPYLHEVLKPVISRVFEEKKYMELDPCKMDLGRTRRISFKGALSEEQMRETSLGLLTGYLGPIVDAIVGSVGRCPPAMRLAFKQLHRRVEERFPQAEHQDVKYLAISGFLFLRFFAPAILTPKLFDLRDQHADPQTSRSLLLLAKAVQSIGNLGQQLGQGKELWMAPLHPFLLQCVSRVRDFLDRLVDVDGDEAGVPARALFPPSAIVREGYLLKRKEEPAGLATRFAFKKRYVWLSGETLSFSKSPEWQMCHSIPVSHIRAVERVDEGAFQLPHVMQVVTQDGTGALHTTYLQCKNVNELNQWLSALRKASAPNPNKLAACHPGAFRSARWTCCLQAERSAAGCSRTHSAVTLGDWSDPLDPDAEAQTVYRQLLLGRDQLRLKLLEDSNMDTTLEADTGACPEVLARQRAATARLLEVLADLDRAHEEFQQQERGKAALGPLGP
Method in brief: as §1

[6] = biological target: T6, UniProt O95379-3|O95379-4
T6 sequence (whole entry): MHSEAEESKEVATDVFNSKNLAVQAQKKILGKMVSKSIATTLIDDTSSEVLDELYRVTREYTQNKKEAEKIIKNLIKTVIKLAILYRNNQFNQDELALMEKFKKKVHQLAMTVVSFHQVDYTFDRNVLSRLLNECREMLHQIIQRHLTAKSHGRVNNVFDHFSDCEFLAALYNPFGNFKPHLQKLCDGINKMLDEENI
Method in brief: as §1

[7] = biological target: T7, UniProt O95983|O95983-2|K7EIE8
T7 sequence (whole entry): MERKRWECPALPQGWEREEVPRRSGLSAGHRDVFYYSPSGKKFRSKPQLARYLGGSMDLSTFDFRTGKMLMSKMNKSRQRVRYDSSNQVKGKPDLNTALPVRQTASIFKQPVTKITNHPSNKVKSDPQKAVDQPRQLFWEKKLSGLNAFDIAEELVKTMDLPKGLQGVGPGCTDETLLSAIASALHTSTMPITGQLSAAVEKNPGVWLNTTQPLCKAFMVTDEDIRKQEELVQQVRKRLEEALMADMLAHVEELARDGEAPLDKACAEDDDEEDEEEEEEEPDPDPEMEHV
Method in brief: as §1

Compound: Nc1ncnc2c1ncn2[C@@H]1O[C@H](COP(=O)(O)OP(=O)(O)OP(=O)(O)O)[C@@H](O)[C@H]1O [adenosine triphosphate]
- NP40-soluble protein abundance ([1]; concentration: 1mM): 0.968 ± 0.053
- NP40-soluble protein abundance ([1]; concentration: 2mM): 0.96 ± 0.0051
- NP40-soluble protein abundance ([1]; concentration: 4mM): 0.945 ± 0.011
- NP40-soluble protein abundance ([1]; concentration: 6mM): 0.979 ± 0.015
- NP40-soluble protein abundance ([1]; concentration: 8mM): 0.922 ± 0.018
- NP40-soluble protein abundance ([1]; concentration: 10mM): 0.936 ± 0.03
- NP40-soluble protein abundance ([2]; concentration: 1mM): 1.53 ± 0.25
- NP40-soluble protein abundance ([2]; concentration: 2mM): 1.63 ± 0.19
- NP40-soluble protein abundance ([2]; concentration: 4mM): 1.68 ± 0.23
- NP40-soluble protein abundance ([2]; concentration: 6mM): 1.83 ± 0.22
- NP40-soluble protein abundance ([2]; concentration: 8mM): 1.75 ± 0.19
- NP40-soluble protein abundance ([2]; concentration: 10mM): 1.75 ± 0.22
- NP40-soluble protein abundance ([3]; concentration: 1mM): 0.99 ± 0.055
- NP40-soluble protein abundance ([3]; concentration: 2mM): 0.987 ± 0.057
- NP40-soluble protein abundance ([3]; concentration: 4mM): 0.98 ± 0.043
- NP40-soluble protein abundance ([3]; concentration: 6mM): 0.919 ± 0.095
- NP40-soluble protein abundance ([3]; concentration: 8mM): 0.981 ± 0.019
- NP40-soluble protein abundance ([3]; concentration: 10mM): 0.984 ± 0.074
- NP40-soluble protein abundance ([4]; concentration: 1mM): 0.972 ± 0.053
- NP40-soluble protein abundance ([4]; concentration: 2mM): 0.964 ± 0.047
- NP40-soluble protein abundance ([4]; concentration: 4mM): 0.964 ± 0.04
- NP40-soluble protein abundance ([4]; concentration: 6mM): 0.969 ± 0.046
- NP40-soluble protein abundance ([4]; concentration: 8mM): 0.9594 ± 0.0036
- NP40-soluble protein abundance ([4]; concentration: 10mM): 0.903 ± 0.058
- NP40-soluble protein abundance ([5]; concentration: 1mM): 0.95 ± 0.03
- NP40-soluble protein abundance ([5]; concentration: 2mM): 0.96 ± 0.069
- NP40-soluble protein abundance ([5]; concentration: 4mM): 1.01 ± 0.058
- NP40-soluble protein abundance ([5]; concentration: 6mM): 0.994 ± 0.11
- NP40-soluble protein abundance ([5]; concentration: 8mM): 0.962 ± 0.13
- NP40-soluble protein abundance ([5]; concentration: 10mM): 0.965 ± 0.15
- NP40-soluble protein abundance ([6]; concentration: 1mM): 0.855 ± 0.036
- NP40-soluble protein abundance ([6]; concentration: 2mM): 0.93 ± 0.019
- NP40-soluble protein abundance ([6]; concentration: 4mM): 0.885 ± 0.032
- NP40-soluble protein abundance ([6]; concentration: 6mM): 0.9504 ± 0.0062
- NP40-soluble protein abundance ([6]; concentration: 8mM): 0.932 ± 0.035
- NP40-soluble protein abundance ([6]; concentration: 10mM): 0.85 ± 0.1
- NP40-soluble protein abundance ([7]; concentration: 1mM): 1.03 ± 0.12
- NP40-soluble protein abundance ([7]; concentration: 2mM): 0.983 ± 0.078
- NP40-soluble protein abundance ([7]; concentration: 4mM): 0.98 ± 0.035
